According to the supplement of paper PMC11732987, “Enantioselective OTUD7B fragment discovery through chemoproteomics screening and high-throughput optimisation” (Communications Chemistry, 2025):
Values without a mark were called inactive.

Columns and labels:
Test in all cases: log2 ratio of Biotin-Ahx-Ub-VS probe labelling (fragment/DMSO); higher = less target engagement (more negative = stronger competition), active = hit call of the paper (q ≤ 0.05, log2 ratio ≤ -1)
Conditions in all cases: compound concentration: 200 uM; treatment time: 3 h
USP19 = target: T1, USP19 (UniProt O94966)
T1 sequence (whole entry): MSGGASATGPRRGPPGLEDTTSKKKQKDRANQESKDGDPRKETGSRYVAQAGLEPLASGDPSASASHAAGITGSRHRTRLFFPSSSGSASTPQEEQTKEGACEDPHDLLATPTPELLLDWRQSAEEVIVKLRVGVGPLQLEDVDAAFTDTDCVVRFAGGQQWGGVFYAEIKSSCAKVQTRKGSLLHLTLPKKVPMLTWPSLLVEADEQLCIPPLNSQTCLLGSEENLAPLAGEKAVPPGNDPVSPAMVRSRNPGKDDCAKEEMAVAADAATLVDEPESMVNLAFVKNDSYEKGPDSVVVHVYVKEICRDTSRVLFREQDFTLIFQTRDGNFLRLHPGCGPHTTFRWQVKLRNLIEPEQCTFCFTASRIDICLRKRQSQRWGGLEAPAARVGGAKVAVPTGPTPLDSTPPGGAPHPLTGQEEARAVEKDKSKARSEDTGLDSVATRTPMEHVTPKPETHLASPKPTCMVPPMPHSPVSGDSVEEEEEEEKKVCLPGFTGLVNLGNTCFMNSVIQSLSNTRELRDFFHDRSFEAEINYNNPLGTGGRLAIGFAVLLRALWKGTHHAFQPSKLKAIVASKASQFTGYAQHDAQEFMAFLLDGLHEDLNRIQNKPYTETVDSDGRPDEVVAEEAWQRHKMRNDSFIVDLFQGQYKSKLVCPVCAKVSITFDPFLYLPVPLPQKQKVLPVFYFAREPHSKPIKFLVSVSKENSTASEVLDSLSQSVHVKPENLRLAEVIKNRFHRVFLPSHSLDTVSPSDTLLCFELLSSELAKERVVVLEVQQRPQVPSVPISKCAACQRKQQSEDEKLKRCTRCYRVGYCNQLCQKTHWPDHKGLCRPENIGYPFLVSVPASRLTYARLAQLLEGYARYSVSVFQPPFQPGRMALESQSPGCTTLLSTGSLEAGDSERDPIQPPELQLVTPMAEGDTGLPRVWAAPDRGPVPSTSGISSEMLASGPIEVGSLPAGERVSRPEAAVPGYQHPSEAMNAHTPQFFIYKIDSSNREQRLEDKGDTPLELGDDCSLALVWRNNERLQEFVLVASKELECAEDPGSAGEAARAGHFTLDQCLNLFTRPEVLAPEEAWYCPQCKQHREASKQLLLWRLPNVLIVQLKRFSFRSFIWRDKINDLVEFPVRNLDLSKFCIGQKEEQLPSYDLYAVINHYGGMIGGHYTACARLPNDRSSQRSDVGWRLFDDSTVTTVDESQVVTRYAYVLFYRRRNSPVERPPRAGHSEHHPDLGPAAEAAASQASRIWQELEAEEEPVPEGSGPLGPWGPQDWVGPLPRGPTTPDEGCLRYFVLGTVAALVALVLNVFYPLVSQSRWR
In short: (§1)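 HEK293T lysate, 495 µg per sample in Tris/CHAPS/IGEPAL buffer with protease inhibitors, was treated in triplicate with fragment at 200 µM or vehicle for 3 h and then with Biotin-Ahx-Ub-VS at 0.5 µM final for 1 h. Labelled DUBs were NeutrAvidin-enriched, digested with LysC and trypsin, and run by diaPASEF LC-MS/MS. Spectronaut label-free quantities were global-median-normalised, and values are average log2 fragment/vehicle ratios by unpaired t-test on proteins with ≥2 unique peptides.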

USP22 = target: T2, USP22 (UniProt Q9UPT9)
T2 sequence (whole entry): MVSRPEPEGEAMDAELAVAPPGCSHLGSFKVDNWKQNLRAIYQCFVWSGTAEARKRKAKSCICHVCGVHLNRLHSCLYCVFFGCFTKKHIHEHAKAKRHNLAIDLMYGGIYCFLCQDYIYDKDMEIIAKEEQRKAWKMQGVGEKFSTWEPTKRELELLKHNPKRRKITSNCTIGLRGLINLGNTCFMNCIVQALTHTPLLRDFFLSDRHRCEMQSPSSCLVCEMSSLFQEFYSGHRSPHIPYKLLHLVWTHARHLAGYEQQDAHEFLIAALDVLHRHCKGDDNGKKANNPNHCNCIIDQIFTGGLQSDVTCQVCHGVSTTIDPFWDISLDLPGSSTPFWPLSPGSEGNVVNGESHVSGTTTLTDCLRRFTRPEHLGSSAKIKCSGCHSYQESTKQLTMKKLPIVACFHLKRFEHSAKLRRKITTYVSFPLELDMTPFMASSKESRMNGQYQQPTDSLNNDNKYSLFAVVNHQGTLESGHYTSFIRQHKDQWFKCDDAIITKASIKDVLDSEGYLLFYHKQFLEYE
In short: as §1

USP24 = USP24 (UniProt Q9UPU5)
Sequence of USP24 (Q9UPU5 whole entry): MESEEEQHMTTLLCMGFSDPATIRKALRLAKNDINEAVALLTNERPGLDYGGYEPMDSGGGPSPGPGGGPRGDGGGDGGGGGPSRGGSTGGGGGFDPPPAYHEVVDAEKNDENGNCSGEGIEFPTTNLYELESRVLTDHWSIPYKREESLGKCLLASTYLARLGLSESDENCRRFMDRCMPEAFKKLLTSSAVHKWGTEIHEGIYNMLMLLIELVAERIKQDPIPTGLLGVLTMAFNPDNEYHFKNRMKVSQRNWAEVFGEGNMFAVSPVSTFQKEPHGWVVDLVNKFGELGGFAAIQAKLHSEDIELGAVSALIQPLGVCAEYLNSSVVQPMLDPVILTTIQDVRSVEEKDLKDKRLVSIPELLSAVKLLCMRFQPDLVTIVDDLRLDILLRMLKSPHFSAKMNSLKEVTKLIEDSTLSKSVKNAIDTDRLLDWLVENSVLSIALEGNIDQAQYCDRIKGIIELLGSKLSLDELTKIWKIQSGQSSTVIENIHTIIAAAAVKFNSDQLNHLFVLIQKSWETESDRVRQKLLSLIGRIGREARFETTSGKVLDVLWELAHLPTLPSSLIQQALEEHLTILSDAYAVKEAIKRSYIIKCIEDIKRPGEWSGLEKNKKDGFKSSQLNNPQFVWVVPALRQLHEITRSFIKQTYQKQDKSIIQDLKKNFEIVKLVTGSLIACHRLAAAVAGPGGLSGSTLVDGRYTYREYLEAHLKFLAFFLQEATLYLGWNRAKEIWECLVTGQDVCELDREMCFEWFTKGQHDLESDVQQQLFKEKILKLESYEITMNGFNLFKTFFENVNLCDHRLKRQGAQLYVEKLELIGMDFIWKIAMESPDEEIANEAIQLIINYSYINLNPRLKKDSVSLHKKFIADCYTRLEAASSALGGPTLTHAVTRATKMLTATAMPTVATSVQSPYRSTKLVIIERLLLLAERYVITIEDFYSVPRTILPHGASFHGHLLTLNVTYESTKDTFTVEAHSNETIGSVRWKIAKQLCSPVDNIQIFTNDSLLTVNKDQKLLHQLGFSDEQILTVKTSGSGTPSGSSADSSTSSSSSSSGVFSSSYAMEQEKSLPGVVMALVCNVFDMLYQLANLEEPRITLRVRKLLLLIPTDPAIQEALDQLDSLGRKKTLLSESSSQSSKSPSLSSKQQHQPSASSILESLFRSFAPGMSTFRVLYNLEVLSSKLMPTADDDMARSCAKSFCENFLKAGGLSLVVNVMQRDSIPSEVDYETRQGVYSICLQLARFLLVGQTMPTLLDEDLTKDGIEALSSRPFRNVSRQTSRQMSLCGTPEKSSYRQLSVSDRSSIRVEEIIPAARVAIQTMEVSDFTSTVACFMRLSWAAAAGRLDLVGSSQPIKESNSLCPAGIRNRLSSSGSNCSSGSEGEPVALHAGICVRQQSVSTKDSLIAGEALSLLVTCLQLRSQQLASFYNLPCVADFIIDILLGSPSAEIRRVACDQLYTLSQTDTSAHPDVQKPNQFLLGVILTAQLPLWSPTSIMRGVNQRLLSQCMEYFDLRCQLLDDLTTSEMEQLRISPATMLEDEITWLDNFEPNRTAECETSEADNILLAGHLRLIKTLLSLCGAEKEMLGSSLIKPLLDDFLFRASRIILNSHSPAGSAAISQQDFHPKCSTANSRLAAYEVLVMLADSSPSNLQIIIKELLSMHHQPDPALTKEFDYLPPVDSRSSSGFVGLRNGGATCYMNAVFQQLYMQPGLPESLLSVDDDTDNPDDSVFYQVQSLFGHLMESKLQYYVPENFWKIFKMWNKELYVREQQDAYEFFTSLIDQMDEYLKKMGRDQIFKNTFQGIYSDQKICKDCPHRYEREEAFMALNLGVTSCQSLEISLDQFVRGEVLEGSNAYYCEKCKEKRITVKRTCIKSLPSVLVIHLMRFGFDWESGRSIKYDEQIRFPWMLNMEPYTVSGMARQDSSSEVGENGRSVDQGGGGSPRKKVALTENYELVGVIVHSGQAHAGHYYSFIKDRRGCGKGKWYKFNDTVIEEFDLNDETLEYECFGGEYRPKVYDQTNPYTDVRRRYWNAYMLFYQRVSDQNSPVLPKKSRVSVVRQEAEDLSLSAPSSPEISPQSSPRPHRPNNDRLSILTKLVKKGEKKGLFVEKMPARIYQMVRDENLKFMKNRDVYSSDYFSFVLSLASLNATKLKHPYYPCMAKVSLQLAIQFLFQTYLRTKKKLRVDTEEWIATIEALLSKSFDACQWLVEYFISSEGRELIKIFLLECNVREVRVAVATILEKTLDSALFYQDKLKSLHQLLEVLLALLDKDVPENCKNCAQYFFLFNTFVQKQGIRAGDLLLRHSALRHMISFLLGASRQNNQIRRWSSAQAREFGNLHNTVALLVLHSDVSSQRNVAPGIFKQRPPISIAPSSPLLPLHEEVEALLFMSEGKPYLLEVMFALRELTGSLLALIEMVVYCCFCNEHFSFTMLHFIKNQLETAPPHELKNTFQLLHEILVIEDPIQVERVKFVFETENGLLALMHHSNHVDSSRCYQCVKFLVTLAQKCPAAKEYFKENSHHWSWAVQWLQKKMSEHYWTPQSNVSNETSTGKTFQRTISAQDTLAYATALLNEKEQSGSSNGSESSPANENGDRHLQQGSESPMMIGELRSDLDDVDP
In short: as §1

USP25 = target: T3, USP25 (UniProt Q9UHP3)
T3 sequence (whole entry): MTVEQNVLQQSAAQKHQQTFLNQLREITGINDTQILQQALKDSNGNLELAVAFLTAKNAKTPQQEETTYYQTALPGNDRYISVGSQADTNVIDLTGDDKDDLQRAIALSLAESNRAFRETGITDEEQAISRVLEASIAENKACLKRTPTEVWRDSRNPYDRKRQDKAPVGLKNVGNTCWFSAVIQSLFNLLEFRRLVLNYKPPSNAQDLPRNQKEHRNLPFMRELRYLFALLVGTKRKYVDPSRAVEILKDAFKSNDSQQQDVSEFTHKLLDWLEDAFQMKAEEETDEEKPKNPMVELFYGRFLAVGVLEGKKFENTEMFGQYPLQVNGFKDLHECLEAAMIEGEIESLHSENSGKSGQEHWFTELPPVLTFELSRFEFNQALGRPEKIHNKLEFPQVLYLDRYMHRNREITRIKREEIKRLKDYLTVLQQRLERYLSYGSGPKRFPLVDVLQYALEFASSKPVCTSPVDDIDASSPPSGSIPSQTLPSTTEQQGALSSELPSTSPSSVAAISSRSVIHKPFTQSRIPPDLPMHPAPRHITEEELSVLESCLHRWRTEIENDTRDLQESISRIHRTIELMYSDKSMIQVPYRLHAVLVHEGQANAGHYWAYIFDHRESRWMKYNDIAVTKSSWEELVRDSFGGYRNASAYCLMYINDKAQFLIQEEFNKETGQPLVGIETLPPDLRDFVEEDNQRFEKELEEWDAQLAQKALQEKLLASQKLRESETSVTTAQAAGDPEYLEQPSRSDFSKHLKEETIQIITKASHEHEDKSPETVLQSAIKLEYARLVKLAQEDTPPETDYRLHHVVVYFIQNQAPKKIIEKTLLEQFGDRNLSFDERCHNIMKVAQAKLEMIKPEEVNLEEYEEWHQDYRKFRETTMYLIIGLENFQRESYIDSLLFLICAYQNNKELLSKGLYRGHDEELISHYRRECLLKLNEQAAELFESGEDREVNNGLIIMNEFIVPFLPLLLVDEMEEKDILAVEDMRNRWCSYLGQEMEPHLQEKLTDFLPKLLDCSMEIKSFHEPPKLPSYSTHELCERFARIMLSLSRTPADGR
In short: as §1

USP28 = target: T4, USP28 (UniProt Q96RU2)
T4 sequence (whole entry): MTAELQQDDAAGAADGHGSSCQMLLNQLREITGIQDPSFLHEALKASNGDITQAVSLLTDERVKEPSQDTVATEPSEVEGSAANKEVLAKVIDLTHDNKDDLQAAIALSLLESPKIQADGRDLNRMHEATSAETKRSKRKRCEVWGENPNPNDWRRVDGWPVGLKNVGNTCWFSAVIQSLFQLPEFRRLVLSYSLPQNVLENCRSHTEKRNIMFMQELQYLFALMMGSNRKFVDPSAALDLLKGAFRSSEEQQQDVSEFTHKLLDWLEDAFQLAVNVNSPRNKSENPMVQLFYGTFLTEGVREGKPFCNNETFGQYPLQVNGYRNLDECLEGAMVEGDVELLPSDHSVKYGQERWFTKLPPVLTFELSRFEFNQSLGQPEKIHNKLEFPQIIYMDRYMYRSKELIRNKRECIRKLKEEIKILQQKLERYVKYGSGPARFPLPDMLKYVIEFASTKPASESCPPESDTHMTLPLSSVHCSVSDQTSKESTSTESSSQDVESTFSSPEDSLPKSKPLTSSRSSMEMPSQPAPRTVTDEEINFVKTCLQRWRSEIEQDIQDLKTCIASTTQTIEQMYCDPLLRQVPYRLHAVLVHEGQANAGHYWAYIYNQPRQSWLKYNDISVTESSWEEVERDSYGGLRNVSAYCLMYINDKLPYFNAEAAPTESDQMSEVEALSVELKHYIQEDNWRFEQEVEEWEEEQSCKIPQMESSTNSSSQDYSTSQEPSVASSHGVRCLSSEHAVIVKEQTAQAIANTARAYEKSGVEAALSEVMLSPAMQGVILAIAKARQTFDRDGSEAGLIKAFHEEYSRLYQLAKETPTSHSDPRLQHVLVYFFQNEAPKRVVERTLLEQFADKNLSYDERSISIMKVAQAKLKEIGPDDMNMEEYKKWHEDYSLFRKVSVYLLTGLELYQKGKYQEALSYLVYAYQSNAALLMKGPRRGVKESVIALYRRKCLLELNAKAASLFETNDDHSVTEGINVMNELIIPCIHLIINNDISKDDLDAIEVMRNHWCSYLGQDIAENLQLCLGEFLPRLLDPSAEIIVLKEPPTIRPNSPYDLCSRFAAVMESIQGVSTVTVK
In short: as §1

O=C(CCl)N1CCc2nc[nH]c2C1c1ccc(Cl)cc1 (stereo not given)
log2 ratio of Biotin-Ahx-Ub-VS probe labelling (USP19): -0.509 | log2 ratio of Biotin-Ahx-Ub-VS probe labelling (USP22): 0.00421 | log2 ratio of Biotin-Ahx-Ub-VS probe labelling (USP24): -1.47 (active) | log2 ratio of Biotin-Ahx-Ub-VS probe labelling (USP25): -0.591 | log2 ratio of Biotin-Ahx-Ub-VS probe labelling (USP28): -0.738
